Reference: ChEMBL document CHEMBL1961873, “Compounds: GSK PKIS; Assays: Nanosyn kinase panel” (2012)

Assays:
[1] = target: Sphingosine kinase 1 (Homo sapiens) (UniProt Q9NYA1); conditions: at 1 µM;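 also: mean SPHK1 inhibition value reported from the GSK PKIS kinase panel screen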
[2] = target: T1, Sphingosine kinase 2 (Homo sapiens) (UniProt Q9NRA0); conditions: at 0.1 µM
T1 sequence (whole entry): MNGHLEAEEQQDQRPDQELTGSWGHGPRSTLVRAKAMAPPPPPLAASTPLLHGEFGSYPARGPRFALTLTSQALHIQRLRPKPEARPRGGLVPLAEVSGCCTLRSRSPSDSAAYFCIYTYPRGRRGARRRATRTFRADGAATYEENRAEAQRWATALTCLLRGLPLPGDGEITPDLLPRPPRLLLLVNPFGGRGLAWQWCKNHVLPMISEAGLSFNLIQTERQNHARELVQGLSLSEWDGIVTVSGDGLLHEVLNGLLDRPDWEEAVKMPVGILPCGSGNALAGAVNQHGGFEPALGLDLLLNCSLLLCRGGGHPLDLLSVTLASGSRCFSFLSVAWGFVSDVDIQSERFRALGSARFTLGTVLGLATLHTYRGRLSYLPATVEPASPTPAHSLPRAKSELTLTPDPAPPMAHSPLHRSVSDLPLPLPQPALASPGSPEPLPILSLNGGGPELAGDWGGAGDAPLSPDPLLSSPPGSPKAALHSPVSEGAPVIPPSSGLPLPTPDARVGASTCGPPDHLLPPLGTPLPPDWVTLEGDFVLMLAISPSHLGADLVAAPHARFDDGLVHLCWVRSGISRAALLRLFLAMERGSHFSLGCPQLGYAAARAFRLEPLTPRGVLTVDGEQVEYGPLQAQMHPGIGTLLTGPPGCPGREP

[3] = target: T1, Sphingosine kinase 2 (Homo sapiens); conditions: at 1 µM
[4] = target: Casein kinase II subunit alpha (Homo sapiens) (UniProt P68400); conditions: at 0.1 µM
[5] = target: Casein kinase II subunit alpha (Homo sapiens) (UniProt P68400); conditions: at 1 µM
[6] = target: T2, Inhibitor of nuclear factor kappa-B kinase subunit alpha (Homo sapiens) (UniProt O15111); conditions: at 0.1 µM
T2 sequence (whole entry): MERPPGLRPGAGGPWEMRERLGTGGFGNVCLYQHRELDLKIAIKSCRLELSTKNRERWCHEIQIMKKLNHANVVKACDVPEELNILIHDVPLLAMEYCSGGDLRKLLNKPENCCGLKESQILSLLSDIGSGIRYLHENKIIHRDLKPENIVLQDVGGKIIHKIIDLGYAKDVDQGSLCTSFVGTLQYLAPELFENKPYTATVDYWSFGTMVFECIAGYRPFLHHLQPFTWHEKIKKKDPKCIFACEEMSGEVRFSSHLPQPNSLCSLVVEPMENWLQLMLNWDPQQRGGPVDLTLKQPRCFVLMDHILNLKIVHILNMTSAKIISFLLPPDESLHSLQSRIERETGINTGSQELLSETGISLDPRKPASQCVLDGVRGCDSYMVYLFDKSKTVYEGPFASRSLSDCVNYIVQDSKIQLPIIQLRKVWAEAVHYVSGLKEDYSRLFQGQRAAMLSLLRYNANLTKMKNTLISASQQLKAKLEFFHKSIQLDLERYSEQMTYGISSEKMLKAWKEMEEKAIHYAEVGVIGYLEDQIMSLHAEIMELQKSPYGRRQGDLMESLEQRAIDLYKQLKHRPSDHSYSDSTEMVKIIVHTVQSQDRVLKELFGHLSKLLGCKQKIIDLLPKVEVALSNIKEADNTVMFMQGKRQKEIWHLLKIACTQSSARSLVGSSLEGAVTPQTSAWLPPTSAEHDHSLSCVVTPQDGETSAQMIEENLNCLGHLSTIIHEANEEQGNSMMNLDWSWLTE

[7] = target: T2, Inhibitor of nuclear factor kappa-B kinase subunit alpha (Homo sapiens); conditions: at 1 µM
[8] = target: T3, Inhibitor of nuclear factor kappa-B kinase subunit beta (Homo sapiens) (UniProt O14920); conditions: at 0.1 µM
T3 sequence (whole entry): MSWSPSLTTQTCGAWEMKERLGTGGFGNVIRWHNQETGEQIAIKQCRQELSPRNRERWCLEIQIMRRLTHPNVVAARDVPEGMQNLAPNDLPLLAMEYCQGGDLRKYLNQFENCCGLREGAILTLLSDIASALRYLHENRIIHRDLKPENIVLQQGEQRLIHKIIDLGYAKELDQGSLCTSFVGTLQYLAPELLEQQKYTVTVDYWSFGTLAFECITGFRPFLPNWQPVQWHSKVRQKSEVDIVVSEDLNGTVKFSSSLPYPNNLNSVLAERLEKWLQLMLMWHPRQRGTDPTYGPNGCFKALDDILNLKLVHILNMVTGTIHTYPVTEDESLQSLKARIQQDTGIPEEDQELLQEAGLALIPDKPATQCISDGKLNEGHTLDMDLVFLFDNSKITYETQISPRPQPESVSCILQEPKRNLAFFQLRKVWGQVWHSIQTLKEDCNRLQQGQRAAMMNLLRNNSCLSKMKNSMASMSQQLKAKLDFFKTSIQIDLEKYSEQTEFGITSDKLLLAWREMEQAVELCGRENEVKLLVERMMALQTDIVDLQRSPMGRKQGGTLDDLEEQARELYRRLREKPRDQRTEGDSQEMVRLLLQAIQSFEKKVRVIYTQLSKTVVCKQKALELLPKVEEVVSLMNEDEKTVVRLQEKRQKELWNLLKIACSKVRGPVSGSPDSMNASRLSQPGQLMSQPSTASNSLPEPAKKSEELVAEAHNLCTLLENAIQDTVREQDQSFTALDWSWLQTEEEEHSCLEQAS

[9] = target: T3, Inhibitor of nuclear factor kappa-B kinase subunit beta (Homo sapiens); conditions: at 1 µM
[10] = target: T4, Inhibitor of nuclear factor kappa-B kinase subunit epsilon (Homo sapiens) (UniProt Q14164); conditions: at 0.1 µM
T4 sequence (whole entry): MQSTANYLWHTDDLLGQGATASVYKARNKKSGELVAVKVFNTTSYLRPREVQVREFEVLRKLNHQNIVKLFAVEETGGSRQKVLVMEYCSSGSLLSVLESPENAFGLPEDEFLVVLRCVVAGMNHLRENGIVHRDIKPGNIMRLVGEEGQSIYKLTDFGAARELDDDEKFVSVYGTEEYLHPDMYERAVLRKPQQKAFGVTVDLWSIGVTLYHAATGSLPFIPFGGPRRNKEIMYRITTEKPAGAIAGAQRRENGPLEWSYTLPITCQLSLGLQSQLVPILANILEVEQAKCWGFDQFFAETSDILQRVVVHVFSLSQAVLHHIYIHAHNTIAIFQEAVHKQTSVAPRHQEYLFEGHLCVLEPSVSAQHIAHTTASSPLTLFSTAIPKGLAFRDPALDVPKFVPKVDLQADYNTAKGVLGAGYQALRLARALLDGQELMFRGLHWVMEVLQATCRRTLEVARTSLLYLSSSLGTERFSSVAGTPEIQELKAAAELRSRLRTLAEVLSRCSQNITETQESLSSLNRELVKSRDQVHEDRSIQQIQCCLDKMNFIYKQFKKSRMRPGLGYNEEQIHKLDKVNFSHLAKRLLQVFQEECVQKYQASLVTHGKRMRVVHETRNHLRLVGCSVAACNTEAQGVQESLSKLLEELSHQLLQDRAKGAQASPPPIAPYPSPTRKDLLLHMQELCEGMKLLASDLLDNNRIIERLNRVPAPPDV

[11] = target: T4, Inhibitor of nuclear factor kappa-B kinase subunit epsilon (Homo sapiens); conditions: at 1 µM
[12] = target: T5, Serine/threonine-protein kinase Nek1 (Homo sapiens) (UniProt Q96PY6); conditions: at 0.1 µM
T5 sequence (whole entry): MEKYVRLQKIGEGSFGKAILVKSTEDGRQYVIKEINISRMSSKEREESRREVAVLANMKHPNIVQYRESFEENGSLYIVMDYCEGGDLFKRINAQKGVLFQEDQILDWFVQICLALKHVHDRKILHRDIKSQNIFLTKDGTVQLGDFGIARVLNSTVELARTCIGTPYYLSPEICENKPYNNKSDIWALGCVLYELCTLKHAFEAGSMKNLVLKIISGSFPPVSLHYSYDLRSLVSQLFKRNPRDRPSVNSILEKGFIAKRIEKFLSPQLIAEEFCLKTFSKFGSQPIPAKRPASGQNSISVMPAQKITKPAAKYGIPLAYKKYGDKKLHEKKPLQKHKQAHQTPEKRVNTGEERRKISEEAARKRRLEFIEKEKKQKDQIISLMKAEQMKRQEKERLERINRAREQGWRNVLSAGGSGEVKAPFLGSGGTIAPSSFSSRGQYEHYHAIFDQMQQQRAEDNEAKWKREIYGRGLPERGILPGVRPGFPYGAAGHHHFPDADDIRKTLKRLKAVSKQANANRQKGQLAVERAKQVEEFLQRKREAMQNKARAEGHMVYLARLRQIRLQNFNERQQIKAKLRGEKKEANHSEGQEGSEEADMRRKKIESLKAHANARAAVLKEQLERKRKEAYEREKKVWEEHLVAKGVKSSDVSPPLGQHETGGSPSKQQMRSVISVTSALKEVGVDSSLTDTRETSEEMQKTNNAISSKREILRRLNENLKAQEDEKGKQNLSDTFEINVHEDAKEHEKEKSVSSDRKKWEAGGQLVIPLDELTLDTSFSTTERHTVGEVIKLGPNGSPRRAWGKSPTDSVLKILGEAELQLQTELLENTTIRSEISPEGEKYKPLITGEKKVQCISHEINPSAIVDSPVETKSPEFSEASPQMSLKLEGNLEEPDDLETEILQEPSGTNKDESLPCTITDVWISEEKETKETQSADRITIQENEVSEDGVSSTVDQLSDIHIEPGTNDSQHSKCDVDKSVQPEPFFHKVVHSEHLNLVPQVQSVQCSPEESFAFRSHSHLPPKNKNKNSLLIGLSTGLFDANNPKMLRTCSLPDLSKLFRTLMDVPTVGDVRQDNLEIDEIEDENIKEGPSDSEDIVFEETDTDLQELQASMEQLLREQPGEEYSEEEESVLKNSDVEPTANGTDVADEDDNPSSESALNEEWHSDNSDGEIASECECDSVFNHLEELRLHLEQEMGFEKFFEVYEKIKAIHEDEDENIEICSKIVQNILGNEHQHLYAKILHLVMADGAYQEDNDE

[13] = target: T5, Serine/threonine-protein kinase Nek1 (Homo sapiens); conditions: at 1 µM
[14] = target: T6, Serine/threonine-protein kinase Nek2 (Homo sapiens) (UniProt P51955); conditions: at 0.1 µM
T6 sequence (whole entry): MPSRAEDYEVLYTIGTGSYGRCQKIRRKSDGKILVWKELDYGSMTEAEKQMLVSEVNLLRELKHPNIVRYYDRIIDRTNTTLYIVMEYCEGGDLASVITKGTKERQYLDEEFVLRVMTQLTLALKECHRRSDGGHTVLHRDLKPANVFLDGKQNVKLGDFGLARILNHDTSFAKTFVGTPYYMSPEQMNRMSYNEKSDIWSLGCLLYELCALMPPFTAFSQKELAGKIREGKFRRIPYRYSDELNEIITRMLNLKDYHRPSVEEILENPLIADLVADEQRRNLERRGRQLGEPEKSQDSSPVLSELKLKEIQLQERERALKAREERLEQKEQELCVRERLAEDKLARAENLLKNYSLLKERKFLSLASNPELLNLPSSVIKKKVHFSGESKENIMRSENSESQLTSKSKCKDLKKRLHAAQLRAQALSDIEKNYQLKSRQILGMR

[15] = target: T6, Serine/threonine-protein kinase Nek2 (Homo sapiens); conditions: at 1 µM
[16] = target: Serine/threonine-protein kinase Nek6 (Homo sapiens) (UniProt Q9HC98); conditions: at 0.1 µM
[17] = target: Serine/threonine-protein kinase Nek6 (Homo sapiens) (UniProt Q9HC98); conditions: at 1 µM
[18] = target: Serine/threonine-protein kinase Nek7 (Homo sapiens) (UniProt Q8TDX7); conditions: at 0.1 µM
[19] = target: Serine/threonine-protein kinase Nek7 (Homo sapiens) (UniProt Q8TDX7); conditions: at 1 µM
[20] = target: T7, Serine/threonine-protein kinase Nek9 (Homo sapiens) (UniProt Q8TD19); conditions: at 0.1 µM;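 also: reported value is the mean percent inhibition of NEK9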
T7 sequence (whole entry): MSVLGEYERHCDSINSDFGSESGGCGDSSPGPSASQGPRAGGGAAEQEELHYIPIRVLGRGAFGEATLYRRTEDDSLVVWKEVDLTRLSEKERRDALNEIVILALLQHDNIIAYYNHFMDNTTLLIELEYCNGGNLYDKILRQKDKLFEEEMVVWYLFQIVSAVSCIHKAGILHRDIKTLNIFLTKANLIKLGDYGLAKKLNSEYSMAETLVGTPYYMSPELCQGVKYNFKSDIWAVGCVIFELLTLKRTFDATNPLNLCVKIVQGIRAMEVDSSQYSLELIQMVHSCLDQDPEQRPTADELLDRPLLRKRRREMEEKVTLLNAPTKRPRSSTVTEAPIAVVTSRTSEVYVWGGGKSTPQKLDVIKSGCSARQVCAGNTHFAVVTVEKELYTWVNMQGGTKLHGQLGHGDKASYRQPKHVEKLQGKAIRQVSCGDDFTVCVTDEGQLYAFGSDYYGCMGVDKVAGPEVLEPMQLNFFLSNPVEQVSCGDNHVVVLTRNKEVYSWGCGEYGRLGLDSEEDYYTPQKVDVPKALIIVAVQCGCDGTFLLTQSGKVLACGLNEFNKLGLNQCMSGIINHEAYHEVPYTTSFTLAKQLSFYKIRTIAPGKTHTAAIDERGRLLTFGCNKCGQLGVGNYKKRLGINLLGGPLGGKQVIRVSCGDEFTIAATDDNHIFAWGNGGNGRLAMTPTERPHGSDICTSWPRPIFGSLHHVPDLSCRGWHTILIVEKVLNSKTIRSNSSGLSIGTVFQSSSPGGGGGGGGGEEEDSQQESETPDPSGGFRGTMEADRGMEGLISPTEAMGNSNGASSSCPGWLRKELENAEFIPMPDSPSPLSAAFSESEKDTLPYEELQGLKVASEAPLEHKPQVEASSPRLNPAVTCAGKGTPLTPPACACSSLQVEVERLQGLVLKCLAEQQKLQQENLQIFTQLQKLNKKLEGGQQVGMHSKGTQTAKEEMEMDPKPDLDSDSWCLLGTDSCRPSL

Chain of Serine/threonine-protein kinase Nek6 (Homo sapiens) (Q9HC98 whole entry): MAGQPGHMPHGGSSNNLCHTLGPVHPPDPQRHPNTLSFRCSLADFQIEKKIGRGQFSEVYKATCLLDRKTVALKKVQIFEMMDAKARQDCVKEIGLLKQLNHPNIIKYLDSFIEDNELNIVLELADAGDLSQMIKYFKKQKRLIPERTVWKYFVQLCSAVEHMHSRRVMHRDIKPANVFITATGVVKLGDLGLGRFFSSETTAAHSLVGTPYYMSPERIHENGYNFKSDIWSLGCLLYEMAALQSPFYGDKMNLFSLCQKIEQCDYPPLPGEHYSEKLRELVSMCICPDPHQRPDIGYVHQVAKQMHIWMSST
Chain of Casein kinase II subunit alpha (Homo sapiens) (P68400 whole entry, looked up): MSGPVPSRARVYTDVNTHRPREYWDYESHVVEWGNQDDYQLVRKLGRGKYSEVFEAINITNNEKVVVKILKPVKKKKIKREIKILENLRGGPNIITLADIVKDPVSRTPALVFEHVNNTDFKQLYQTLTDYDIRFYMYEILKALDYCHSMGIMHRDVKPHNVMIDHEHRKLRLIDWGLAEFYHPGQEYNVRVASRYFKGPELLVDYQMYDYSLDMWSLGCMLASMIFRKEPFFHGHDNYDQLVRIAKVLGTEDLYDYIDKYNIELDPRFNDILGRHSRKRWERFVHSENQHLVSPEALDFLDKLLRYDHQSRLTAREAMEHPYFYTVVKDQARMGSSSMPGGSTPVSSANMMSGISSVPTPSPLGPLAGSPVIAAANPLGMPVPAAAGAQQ
Chain of Serine/threonine-protein kinase Nek7 (Homo sapiens) (Q8TDX7 whole entry, looked up): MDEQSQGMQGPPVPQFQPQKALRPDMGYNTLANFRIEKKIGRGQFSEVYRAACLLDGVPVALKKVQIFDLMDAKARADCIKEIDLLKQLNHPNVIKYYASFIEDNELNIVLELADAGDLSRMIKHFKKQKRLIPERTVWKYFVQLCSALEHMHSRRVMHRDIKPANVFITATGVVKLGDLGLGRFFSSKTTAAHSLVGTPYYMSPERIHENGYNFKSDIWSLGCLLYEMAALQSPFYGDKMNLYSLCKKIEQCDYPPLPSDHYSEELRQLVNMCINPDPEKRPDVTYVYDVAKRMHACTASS
Chain of Sphingosine kinase 1 (Homo sapiens) (Q9NYA1 whole entry): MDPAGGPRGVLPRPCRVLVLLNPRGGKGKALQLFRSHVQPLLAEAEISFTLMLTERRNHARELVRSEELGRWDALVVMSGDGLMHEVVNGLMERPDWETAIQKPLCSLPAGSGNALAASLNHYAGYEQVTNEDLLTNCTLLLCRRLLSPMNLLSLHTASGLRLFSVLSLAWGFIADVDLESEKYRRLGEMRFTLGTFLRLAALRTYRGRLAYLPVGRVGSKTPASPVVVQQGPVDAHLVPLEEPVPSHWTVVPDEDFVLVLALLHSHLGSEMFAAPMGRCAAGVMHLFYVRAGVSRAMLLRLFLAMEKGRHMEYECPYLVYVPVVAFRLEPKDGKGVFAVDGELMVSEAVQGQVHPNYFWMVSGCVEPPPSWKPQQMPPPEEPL

SMILES: O=C1NC(=O)C(c2cccc(Cl)c2)=C1Nc1ccc(O)c(Cl)c1
- inhibition [1]: -1.72%
- inhibition [2]: -1.48%
- inhibition [3]: -0.07%
- inhibition [4]: -2.69%
- inhibition [5]: -1.28%
- inhibition [6]: 0.7%
- inhibition [7]: 0.73%
- inhibition [8]: -0.95%
- inhibition [9]: -3.39%
- inhibition [10]: -0.3%
- inhibition [11]: 0.33%
- inhibition [12]: 0.25%
- inhibition [13]: 0.17%
- inhibition [14]: 1.39%
- inhibition [15]: 1.51%
- inhibition [16]: -0.33%
- inhibition [17]: -3.08%
- inhibition [18]: 1.78%
- inhibition [19]: 1.51%
- inhibition [20]: 1.58%
